Records with an inconclusive call do not appear. Entries that show only a call come without a potency. Active and inactive are the calls of the source. The call rests on the fitted dose curve.

Consider 40 compounds from PubChem BioAssay (Tox21).

This test in a line: p53 small molecule agonists, cell-based qHTS assay with rat liver microsomes: qHTS cell viability counter screen (AID 1963580). Further: nearly all actives have a fitted effect of over 45% in size. Particulars: p53RE-bla HCT-116 + rat microsomes, ATP viability, 16 h; series mostly up to 66 µM. The text has this: National Center for Advancing Translational Sciences [NCATS]
Division of Preclinical Innovation [DPI]
U.S. Environmental Protection Agency [EPA]
National Institutes of Environmental Health Sciences [NIEHS]
National Toxicology Program [NTP]
U.S. Food and Drug Administration [FDA]
p53, a tumor suppressor protein, is activated following cellular insult, including DNA damage and other cellular stresses. The activation of p53 regulates cell fate by inducing DNA repair, cell cycle arrest, apoptosis, or cellular senescence. The activation of p53, therefore, is a good indicator of DNA damage and other cellular stresses. The CellSensor p53RE-bla HCT-116 cell line contains a stably integrated beta-lactamase reporter gene under control of the p53 response elements. The activation of the reporter gene under culture conditions can be detected by fluorescence intensity. This cell line was used to screen the Tox21 10K compound library in the condition of presence of rat liver microsomes and to identify agonists that activate the p53 signaling pathway after in vitro metabolic activation (Ooka et al., Archive of Toxicology 96:1975-1987, 2022). The cytotoxicity of the Tox21 compound library against the p53 RE-bla HCT-116 cell line was tested in parallel by measuring the intra cellular ATP content in the same wells.
Tox21 Assay Protocol Summary:
The p53RE-bla cells were dispensed at 4,000cells/3ul/well in 1536-well black-clear bottom plates. After the assay plates were incubated at 37 C, 5% CO2 incubator for 5 hours, 23 nL of compounds dissolved in DMSO, positive controls or DMSO only was transferred to the assay plate. Following compound addition, 3 uL of rat liver microsomes (Molecular Toxicology, Boone, NC) at final concentration of 0.5 mg/mL and 1uL of B-Nicotinamide adenine dinucleotide 2'-phosphate (NADPH) at final concentration of 0.5 mg/mL were transferred to the assay plate. The plates were incubated at 37 C for 16 hours. 1 uL of LiveBLAzer detection mixture was added to each well and the plates were incubated at room temperature in the dark for 2 h. Fluorescence intensity at 460 and 530 nm emission and 405 nm excitation were measured by an Envision plate reader. For cell viability readout that measures cytotoxicity, 4 ul/well of CellTiter-Glo reagent was added into the assay plates using a Flying Reagent Dispenser. After 30 min incubation at room temperature, the luminescence intensity in the plates was measured using a ViewLux plate reader.
For the compound `CNC(=O)Oc1ccc2c(c1)[C@]1(C)CCN(C)[C@@H]1N2C`, the Potency result is “inactive”. Then `CC(=O)OCc1ccc2c(c1)OCO2`, with “inactive”; and `O=C(O)c1cccc([N+](=O)[O-])c1`, with “inactive”; and `COC1=CC(=O)C[C@@H](C)[C@]12Oc1c(Cl)c(OC)cc(OC)c1C2=O`, with “inactive”. Then `Cc1cccc(C)c1`, with “inactive”; and `O=C(O)CN(CC(=O)O)CC(=O)O`, with “inactive”. The entry for `CCO[Si](CCCNC(N)=O)(OCC)OCC` is “inactive”; for `CCCCNC(=O)NS(=O)(=O)c1ccc(C)cc1` it is “inactive”.

On to `O=c1n(CC2CO2)c(=O)n(CC2CO2)c(=O)n1CC1CO1` (stereo not given), for which the Potency result was “inactive”. Regarding `NC(CO)(CO)CO`, the Potency entry was “inactive”. The entry for `COC(=O)c1ccccc1` is “inactive”; for `CC(=O)[C@H]1CC[C@H]2[C@@H]3CC=C4C[C@@H](O)CC[C@]4(C)[C@H]3CC[C@]12C` it is “inactive”. The entry for `c1ccc2n[nH]nc2c1` is “inactive”. `COC(=O)CCCC(=O)OC`: the Potency result was “inactive”. In the case of `CNC[C@H](O)c1cccc(O)c1`, the Potency entry is “inactive”.

Consider `CCCCCCCCC`, for which the Potency entry is “inactive”.

`COc1ccc(Cl)cc1C(=O)NCCc1ccc(S(=O)(=O)NC(=O)NC2CCCCC2)cc1`: the Potency result was “inactive”. For `COCCOCCOC`, the Potency result is “inactive”.

In the case of `Cc1ccc(C)c(C)c1`, the Potency result is “inactive”.

For `CC(=O)CC(c1ccccc1)c1c(O)c2ccccc2oc1=O` (stereo not given), the Potency entry is “inactive”. Then `CCc1ccc(CCOc2ccc(CC3SC(=O)NC3=O)cc2)nc1` (stereo not given), with “inactive”; and `CCOc1ccc(NC(=O)CC(C)O)cc1` (stereo not given), with “inactive”. In the case of `O=C(c1ccccc1)C(O)c1ccccc1` (stereo not given), the Potency result was “inactive”. Consider `C=C(C)C(=O)OCCCCCCCCCCCC`, for which the Potency entry was “inactive”. Then `C1CNCCN1`, with “inactive”; and `O=Cc1ccc(CO)o1`, with “inactive”; and `C/C=C/c1ccc(OCC)c(O)c1`, with “inactive”.

With `O=S(=O)(O)c1ccc2ccccc2c1`, the Potency entry is “inactive”. Then `C=C(C)C(=O)O`, with “inactive”; and `CC1(C)O[C@@H]2C[C@H]3[C@@H]4CCC5=CC(=O)C=C[C@]5(C)[C@@]4(F)[C@@H](O)C[C@]3(C)[C@]2(C(=O)CO)O1`, with “inactive”; and `NS(=O)(=O)c1cc2c(cc1Cl)NC=NS2(=O)=O`, with “inactive”. On to `OC[C@@H](O)[C@H](O)[C@H](O)[C@@H](O)CO`, for which the Potency result is “inactive”. As for `CC(O)CC(C)(C)O` (stereo not given), the Potency result is “inactive”. The entry for `C#CCN(C)Cc1ccccc1` is “inactive”; for `CC1=CC[C@H]2C[C@@H]1C2(C)C` it is “inactive”. On to `O=S(=O)(O)NC1CCCCC1`, for which the Potency entry was “inactive”. Then `CC(O)COc1ccccc1` (stereo not given), with “inactive”; and `CN(C)C=O`, with “inactive”; and `COc1ccc(C)cc1N`, with “inactive”. The entry for `Nc1cc([N+](=O)[O-])ccc1C(=O)O` is “inactive”.
